# Measurements published in PubChem BioAssay (Tox21).
# “And” between values parts separate entries of the source, which are not always exact repeats. Equal values may be shown once. Results filed as inconclusive are left out. Entries that show only a call come without a potency. The source holds several records for some structures; these can differ, active in one and inactive in another. The source made the active and inactive calls. Unless noted, calls come from the whole dose curve; as a rule, active = well fitted curve in the direction sought with a large enough effect in the repeat runs; inconclusive = weak or mixed curves; inactive = no such curve, though single readings can be large; an effect the other way counts as inactive or inconclusive. Starred links: 1 amine or outer side, 2 acyl side, 3 side chain; linkers in the order of their positions; H or OH if unused. Positions of bridges follow the written chain, without caps; N, C: chain ends. Non-standard residues stand in square brackets, D forms with d. Residues, ends and D or L forms follow the SMILES beside them. Chains are numbered I, II in the order given. Actinocin(9to1) = Cc1c2oc3c(C)ccc(C(=O)[*:1])c3nc-2c(C(=O)[*:2])c(N)c1=O; NMeV = CN[C@H](C(=O)O)C(C)C; Sar = CNCC(=O)O
# Key:
# [1] = qHTS assay for small molecule agonists of the p53 signaling pathway (AID 651631; calls by dose curve; note: nearly all actives have a fitted effect of over 15% in size; note: potency is the fitted concentration of half-maximal effect)
# In short: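 p53RE-bla HCT-116 cells; compounds 16 h, 37 °C; LiveBLAzer B/G FRET substrate 2 h RT; fluorescence intensity read-out, qHTS format.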
# [2] = qHTS assay for small molecules that induce genotoxicity in human embryonic kidney cells expressing luciferase-tagged ATAD5 (AID 651632); note: nearly all actives have a fitted effect of over 15% in size; note: potency is the fitted concentration of half-maximal effect
# In short: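 Luminescent reporter readout, HEK293T ATAD5-luc line: 16 hr drug exposure (37C, 5% CO2) followed by Amplite, 30 min RT.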
# [3] = qHTS assay for small molecule agonists of the p53 signaling pathway - cell viability (AID 651633; calls by dose curve; note: nearly all actives have a fitted effect of over 30% in size; note: potency is the fitted concentration of half-maximal effect)
# In short: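 Viability counter-read: CellTiter-Glo luminescence (30 min, room temperature) in the same p53RE-bla plates. These plates had been exposed to compounds for 16 h at 37 C.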
# [4] = qHTS assay for small molecules that induce genotoxicity in human embryonic kidney cells expressing luciferase-tagged ATAD5 - cell viability (AID 651634; calls by dose curve; note: nearly all actives have a fitted effect of over 25% in size; note: potency is the fitted concentration of half-maximal effect)
# In short: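 Viability read: CellTiter-Fluor fluorescence, 30 min at 37C. Cells: HEK293T, luciferase-tagged ATAD5. Exposure: 15.5 hr, 37C, 5% CO2, compound or DMSO vehicle.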
# [5] = qHTS assay for small molecule disruptors of the mitochondrial membrane potential - cell viability (AID 720634; calls by dose curve; note: nearly all actives have a fitted effect of over 20% in size; note: potency is the fitted concentration of half-maximal effect)
# In short: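 HepG2, 1 hr compound, 37 C. ATP luminescence via CellTiter-Glo, 30 min RT, same well as m-MPI.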
# [6] = qHTS assay for small molecule disruptors of the mitochondrial membrane potential (AID 720635); note: potency is the fitted concentration of half-maximal effect
# In short: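 Mitochondrial membrane potential tracked with Mito-MPS dye, red aggregates (ex 540/em 590 nm) against green monomers (ex 490/em 535 nm). Compound treatment 1 hr at 37C, dye 30 min in HepG2.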
# [7] = qHTS assay to test for compound auto fluorescence at 590 nm (red) in HepG2 cells (AID 720674)
# In short: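 1 hr compound incubation on HepG2 cells, 37 C, 5% CO2; plate read ex 540 nm / em 590 nm; intensities reported as Rose Bengal sodium equivalents.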
# [8] = qHTS assay to test for compound auto fluorescence at 535 nm (green) in HepG2 cells (AID 720675)
# [9] = qHTS assay to test for compound auto fluorescence at 460 nm (blue) in HEK293 cells (AID 720678)
# In short: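 HEK293, 2,000 cells/well, 10% dialyzed FBS; attach 4-5 hr 37C; pin compound or DMSO; o/n 37C/5% CO2; fluorescence 405/460 nm; triamterene-equivalent units.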
# [10] = qHTS assay to test for compound auto fluorescence at 590 nm (red) in HEK293 cells (AID 720679)
# In short: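 Intensity at 540nm excitation and 590nm emission is reported as Rose Bengal sodium-equivalent autofluorescence. Measurements followed overnight exposure (37C, 5% CO2) of HEK293 cells, 2,000 per well, to 23 nL compound.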
SMILES,Potency [1],Potency [2],Potency [3],Potency [4],Potency [5],Potency [6],outcome [7],Potency [8],Potency [9],outcome [10]
Nc1cc(Cl)c(-c2cc(Cl)c(N)cc2Cl)cc1Cl,68.5 µM (active) and 68.6 µM (active),13.7 µM (active),61.1 µM (active) and 54.5 µM (active),30.6 µM (active),48.5 µM (active) and 54.5 µM (active),9.68 µM (active) and 13.7 µM (active),inactive,inactive,inactive,
CCCCC/C=C/CC1CC(=O)OC1=O (stereo unspecified),inactive,inactive,inactive,inactive,inactive,,inactive,inactive,inactive,
CC(C)C(=O)c1c(C(C)C)nn2ccccc12,inactive,inactive,inactive,inactive,inactive,inactive,inactive,inactive,inactive,
NC(N)=Nc1nc(CSCC/C(N)=N/S(N)(=O)=O)cs1,inactive,inactive,inactive,inactive,inactive,inactive,inactive,inactive,,inactive
C[N+]1([O-])CCOCC1,inactive,inactive,inactive,inactive,inactive,inactive,inactive,inactive,inactive,inactive
Cc1occc(=O)c1OC(=O)C(C)C,inactive,inactive,inactive,inactive,inactive,inactive,,inactive,inactive,inactive
NCCO,inactive,inactive,inactive,inactive,inactive,,inactive,inactive,,inactive
CCCNC(C)C(=O)Nc1ccccc1C (stereo unspecified),inactive,inactive,inactive,inactive,inactive,inactive,,inactive,,
O=S(=O)(O)c1ccc2nc(-c3ccccc3)[nH]c2c1,inactive,inactive,9.44 µM (active) and 26 µM (active),inactive,9.44 µM (active) and 26 µM (active),inactive,,inactive,,inactive
O=C(O)c1cn(-c2ccc(F)cc2)c2cc(N3CCNCC3)c(F)cc2c1=O,inactive,inactive,inactive,inactive,inactive,,inactive,inactive,inactive,
C/C=C/c1ccc(OCC)c(O)c1,inactive,inactive,inactive,inactive,inactive,48.6 µM (active),,inactive,inactive,inactive
CCC[C@H](N[C@@H](C)C(=O)N1[C@H](C(=O)O)C[C@@H]2CCCC[C@@H]21)C(=O)OCC,inactive,inactive,inactive,inactive,inactive,inactive,inactive,inactive,inactive,inactive
[Cl][In]([Cl])[Cl],inactive and 61.1 µM (active),inactive,inactive,inactive,inactive,inactive,inactive,inactive,,
"Cc1c2oc3c(C)ccc(C(=O)N[C@@H]4C(=O)N[C@H](C(C)C)C(=O)N5CCC[C@H]5C(=O)N(C)CC(=O)N(C)[C@@H](C(C)C)C(=O)O[C@@H]4C)c3nc-2c(C(=O)N[C@@H]2C(=O)N[C@H](C(C)C)C(=O)N3CCC[C@H]3C(=O)N(C)CC(=O)N(C)[C@@H](C(C)C)C(=O)O[C@@H]2C)c(N)c1=O (I: T[dV]P[Sar][NMeV] / II: T[dV]P[Sar][NMeV]; ester I:1-I:C, II:1-II:C; linker I:N-II:N via Actinocin(9to1))",5.3 nM (active) and 2.7 nM (active),inactive,inactive,16.8 nM (active) and 23.7 µM (active),inactive,,inactive,inactive,inactive,inactive
CCn1cc(C(=O)O)c(=O)c2cc(F)c(N3CCNC(C)C3)c(F)c21 (stereo unspecified),inactive,inactive,inactive,inactive,inactive,inactive,inactive,inactive,inactive,inactive
CC(C)(C)c1ccccc1,inactive,inactive,inactive,inactive,inactive,,inactive,inactive,inactive,inactive
Cc1cccc2n[nH]nc12,inactive,inactive,inactive,inactive,inactive,inactive,,inactive,inactive,
O=Cc1ccc(Cl)cc1,inactive,inactive,inactive,inactive,inactive,,inactive,inactive,,inactive
COC(=O)c1cccc(C(=O)OC)c1,inactive,inactive,inactive,inactive,inactive,inactive,,inactive,inactive,inactive
CNC1(C)C2CCC(C2)C1(C)C (stereo unspecified),inactive,inactive,inactive,inactive,inactive,inactive,inactive,inactive,inactive,inactive
CC(=O)OCCOCCOCCOC(C)=O,inactive,inactive,inactive,inactive,inactive,inactive,inactive,inactive,inactive,inactive
CCOC(=O)C(C)C(C)=O (stereo unspecified),inactive,inactive,inactive,inactive,inactive,inactive,inactive,inactive,inactive,
CC1=CC(=O)c2ccccc2C1=O,38.6 µM (active),inactive,24.3 µM (active),inactive,inactive and 54.5 µM (active),,inactive,inactive,inactive,inactive

SMILES,Potency [1],Potency [2],Potency [3],Potency [4],Potency [5],Potency [6],outcome [7],Potency [8],Potency [9],outcome [10]
CCOc1ccccc1C(N)=O,inactive,inactive,inactive,inactive,inactive,inactive,inactive,inactive,,inactive
NC(N)=NC(=O)Cc1c(Cl)cccc1Cl,inactive,inactive,inactive,inactive,inactive,inactive,,inactive,inactive,inactive
CC[C@H]1CN2CCc3cc(OC)c(OC)cc3[C@@H]2C[C@@H]1C[C@H]1NCCc2cc(OC)c(OC)cc21,0.0387 µM (active),inactive,inactive,168 nM (active) and 194 nM (active),inactive,,inactive,inactive,,inactive
O=C(O)CP(=O)(O)O,inactive,inactive,inactive,inactive,inactive,inactive,,inactive,inactive,
Cc1ccnc2c1NC(=O)c1cccnc1N2C1CC1,inactive,inactive,inactive,inactive,inactive,,inactive,inactive,inactive,inactive
Cc1cccc(O)c1C,inactive,inactive,inactive,inactive,inactive,inactive,,inactive,inactive,inactive
Cc1cccc([N+](=O)[O-])c1C(=O)O,inactive,inactive,inactive,inactive,inactive,inactive,inactive,inactive,inactive,inactive
CCCC(=O)c1ccccc1,inactive,inactive,inactive,inactive,inactive,,inactive,inactive,,
CCc1ccc(C(c2ccc(CC)cc2)C(Cl)Cl)cc1,inactive,inactive,inactive,inactive,inactive,49.3 µM (active) and 27.3 µM (active),,inactive,inactive,inactive
CC(=O)CC(C)=O,inactive,inactive,inactive,inactive,inactive,,inactive,inactive,inactive,inactive
O=C(O)c1cc(Cl)cc(Cl)c1,inactive,inactive,inactive,inactive,inactive,inactive,inactive,inactive,inactive,
CCN1CCCC1CNC(=O)c1cc(S(=O)(=O)CC)c(N)cc1OC (stereo unspecified),inactive,inactive,inactive,inactive,inactive,inactive,inactive,inactive,,inactive
Cc1cc(C(C)(C)C)c(O)c(C(C)(C)C)c1,inactive,inactive,inactive,inactive,inactive,48.7 µM (active) and 24.3 µM (active),inactive,inactive,inactive,
CC(=O)N[C@@H](CS)C(=O)O,inactive,inactive,inactive,inactive,,,inactive,inactive,,inactive
COC(c1ccccc1)(c1ccccc1)[C@H](Oc1nc(C)cc(C)n1)C(=O)O,inactive,inactive,inactive,,inactive,inactive,inactive,inactive,,inactive
OCC(CO)N[C@H]1C[C@](O)(CO)[C@@H](O)[C@H](O)[C@H]1O,inactive,inactive,inactive,inactive,,inactive,inactive,inactive,,inactive
c1ccc2n[nH]nc2c1,inactive,inactive,inactive,inactive,,inactive,inactive,inactive,inactive,inactive
Cc1scc2c1N(C(=O)CN1CCN(C)CC1)c1ccccc1NC2=O,inactive,inactive,inactive,inactive,,,inactive,inactive,inactive,
C=CS(=O)(=O)O,inactive,inactive,inactive,,,,inactive,inactive,inactive,
COc1cc(C(=S)N2CCOCC2)ccc1O,inactive,inactive,inactive,inactive,,,inactive,inactive,,
O=C(O)CCc1ccccc1,inactive,inactive,inactive,,inactive,inactive,,inactive,inactive,inactive
CO[Si](OC)(OC)c1ccccc1,inactive,inactive,inactive,,,inactive,inactive,inactive,inactive,inactive
CC(C)(C)NCC(O)c1cc(O)cc(O)c1 (stereo unspecified),inactive,inactive,inactive,,,inactive,inactive,inactive,,inactive
